# Screens as filed in PubChem.
# Most compounds without a hit are left out; they make up all but 3% or so of the library.
# Nrf2 inh: Nrf2 pathway inhibition; A549 ARE-Fluc reporter, luciferase luminescence, 18-24 h; Potency, µM (doses to about 46 µM), for the others: top-dose activity change, negative = inhibition, actives largely listed as inhibitors; hit rate 2.1% among 360,000; AID 504444; also: % is scaled to controls: 0 for no effect and ±100 for the full control effect; nearly all actives have a fitted effect of over 60% in size
#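 A549 ARE_Fluc cells (5000/well, 5% FBS OPTI-MEM) pre-incubated 2 h, then treated with compounds 18-24 h at 37C/5% CO2 in concentration-response. CellTiter-Fluor viability read first; BugLite luciferase luminescence after 15 min at room temperature gives Nrf2 activity.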
# GALK inhibitor: inhibitors of human galactokinase. P51570. Purified GALK, Kinase-Glo residual ATP luminescence. Potency, µM (doses to about 57.5 µM), without a hit: top-dose activity change, negative = inhibition, hits mostly inhibitors. hit rate 0.007% among 270,000. AID 1868; also: % is scaled to controls: 0 for no effect and ±100 for the full control effect
#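 Compounds were pin-transferred into ATP buffer (35 uM final), then GALK plus galactose (5 nM, 100 uM final) was added. After 1 h at room temperature, Kinase-Glo Plus was added and luminescence read after 10 min.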
# A549 tox: A549 cytotoxicity, counter-screen for Nrf2 inhibitors. A549 ARE-Fluc cells, CellTiter-Fluor viability, 18-24 h. Potency, µM (highest dose often 46 µM), for inactives: at the top dose activity change, negative = cytotoxicity, actives largely listed as inhibitors. hit rate 0.16% among 390,000. AID 504648; also: % is scaled to controls: 0 for no effect and ±100 for the full control effect
#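 Cytotoxicity counterscreen: CellTiter-Fluor fluorescence was measured in A549 ARE_Fluc cells after 18-24 h of compound exposure in a concentration series. The subsequent BugLite luminescent read reports ARE-luciferase activity.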
# TrxR1 inh: inhibitors of rat thioredoxin reductase 1; recombinant rTrxR1, NADPH fluorescence consumption, selenite substrate; Potency, µM (series often up to 114 µM), inactives show top-dose activity change, negative = inhibition, most hits filed as inhibitors; hit rate 1% among 390,000; O89049; also: % is scaled to controls: 0 for no effect and ±100 for the full control effect; nearly all actives have a fitted effect of over 65% in size
# Target sequence (O89049 whole entry, looked up): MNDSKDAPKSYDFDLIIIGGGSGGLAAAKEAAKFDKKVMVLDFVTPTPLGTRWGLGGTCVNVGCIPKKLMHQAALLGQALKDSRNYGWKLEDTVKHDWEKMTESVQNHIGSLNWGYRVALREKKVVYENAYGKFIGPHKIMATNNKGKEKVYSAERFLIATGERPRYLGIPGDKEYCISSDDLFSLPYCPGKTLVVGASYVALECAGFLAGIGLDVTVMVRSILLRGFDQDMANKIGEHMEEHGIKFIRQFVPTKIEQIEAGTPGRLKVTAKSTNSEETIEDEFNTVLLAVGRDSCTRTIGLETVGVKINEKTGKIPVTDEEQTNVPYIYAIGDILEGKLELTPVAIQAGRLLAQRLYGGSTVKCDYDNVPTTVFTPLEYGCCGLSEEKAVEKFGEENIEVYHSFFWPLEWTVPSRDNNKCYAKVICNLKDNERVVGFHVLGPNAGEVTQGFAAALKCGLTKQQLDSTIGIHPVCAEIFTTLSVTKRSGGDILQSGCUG
#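 Rat TrxR1 (90 nM in the dispensed reagent) was pre-reduced with 400 uM NADPH for 5 min at room temperature, then incubated with compound for 15 min. After 400 uM selenite was added, NADPH fluorescence (Ex 340/Em 450 nm) was followed for 8 min.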
# TrxR1 substrate: rat thioredoxin reductase 1 substrate activity. O89049. purified TrxR1 substrate turnover, NADPH consumption readout. Potency, µM (series often up to 114 µM), without a hit: top-dose activity change, negative = substrate turnover. hit rate 0.01% among 390,000. AID 588456; also: % is scaled to controls: 0 for no effect and ±100 for the full control effect; nearly all actives have a fitted effect of over 50% in size
#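 Rat TrxR1, dispensed at 90 nM, was prereduced with 400 uM NADPH (final) for 5 min at ~22 deg C, then incubated with compound 15 min before 400 uM selenite. A first-read NADPH fluorescence drop versus no-compound background flagged substrates.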
# Nrf2 ARE act: activates Nrf2 signaling; AREc32 ARE-luciferase reporter (MCF7-derived line), luminescence, 24 h; Potency, µM (titrated, usually from 46.1 µM), without a hit: at the highest dose activation, most hits filed as activators; hit rate 0.31% among 410,000; AID 624171; also: % of control where 0% means no effect; nearly all actives have a fitted effect of over 65% in size
#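 For detection, Steady-Glo was added and plates sat 30 min at RT; before that, AREc32_Fluc cells grown overnight in OPTI-MEM/5% FBS had been treated with 23 nL compound for 24 hr at 37 deg C.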
# * hit, by the source's call; ? = inconclusive; / = no result given; ! = a repeat was not active; [ ] = another dose, or the depositor's remark. Calls follow the shape of the dose curve; as a rule, active = well fitted curve in the direction sought with a large enough effect; inconclusive = small, poorly fitted or top-dose-only effect, or another doubt; inactive = no such curve, though single readings can be large; an effect the other way counts as inactive or inconclusive. Potency is read from the fitted curve at half-maximal effect.
SMILES,Nrf2 inh,GALK inhibitor,A549 tox,TrxR1 inh,TrxR1 substrate,Nrf2 ARE act
C(=C\c1nc(-c2ccncc2)no1)/c1ccccc1,?,0%,5%,9%,3%,?
NC(=O)c1sc2nc3c(c(-c4ccco4)c2c1N)CCC3,5.8µM*,0%,5%,-19%,1%,-1%
COc1ccc(C2CC(c3cccc(C(F)(F)F)c3)=NN2c2ccc(S(N)(=O)=O)cc2)cc1 (centres undefined),23µM*,/,-13%,41%,432%,-2%
Cc1ccc(S(=O)(=O)N2CCN(C(=O)CNC(=O)c3ccc(Cl)cc3)CC2)cc1,21µM*,/,0%,-19%,-10%,1%
O=C(O)CCC(=O)Nc1nnc(C(F)(F)F)s1,/,-1%,0%,8%[57.1 µM],2%[57.1 µM],0%
CCn1c2ccccc2c2c3ncc4cccn4c3ccc21,?,-4%,13%,-15%,23%,13µM*
COC(=O)c1sc(NC(=O)c2ccc([N+](=O)[O-])o2)c(C#N)c1C,?,-1%,21%,14µM*,?,?
COc1ccc(-c2cc(C(F)(F)F)nc(SCC(=O)Nc3ccc(C(C)=O)cc3)n2)cc1,23µM*,/,-29%,36%,16%,-1%
COc1ccc(NC(=O)CC2SC(N3CCOCC3)=NC2=O)cc1OC (centres undefined),15µM*,/,-4%,7%,5%,0%
Oc1ccc(N=Nc2ccc3c(c2)OCCO3)c2ncccc12,18µM*,1%,?,-6%,-4%,11%
CC(C)c1ccc(NC(=O)C2(C)Cc3ccccc3C(=O)O2)cc1 (centres undefined),?,/,0%,10%,-1%,5%
Cc1ccc2nc(N3CCOCC3)c(C=O)c(=O)n2c1,2%,6%,-4%,2%,-1%,0%
c1ccc(C(c2ccccc2)N2CCN(c3nc4ccccc4n4cnnc34)CC2)cc1,18µM*,1%,-17%,21%,19%,0%
COc1ccc(CN2CCc3c(c(=O)n4ncc(C(=O)N5CCN(c6ccccc6OC)CC5)c4n3C)C2)cc1,/,/,-2%,7%[57.1 µM],4%[57.1 µM],1%
CCOC(=O)c1ccc(N2C(=O)C=CC2=O)cc1,?,0%,-15%,8.9µM*,9%,6%
O=C(COC(=O)/C=C/c1ccccc1[N+](=O)[O-])Nc1ccc2[nH]c(=O)[nH]c2c1,-1%,/,2%,7%[57.1 µM],1%[2.29 µM],11µM*
Cc1ccc(C)c(N2CCN(C(=O)c3cnn(C(C)(C)C)c3C3CCN(C(=O)OC(C)(C)C)CC3)CC2)c1,21µM*,/,-26%,7%,-7%,0%
COc1cc(NC(=O)c2ccc([N+](=O)[O-])o2)ccc1NC(=O)c1cccs1,6%,11%,23µM*,-55%,-22%,11µM*
O=C(CSCc1cccc(Cl)c1)N/N=C/c1ccc(OCC(=O)N2CCCCC2)cc1,18µM*,-1%,-2%,12%,-8%,3%
N[C@H](C(=O)O)[C@H](Cc1ccccc1)C(=O)O,/,/,/,8%[57.1 µM],9%[57.1 µM],/
Cc1nn(C)cc1C(C)NC(=O)c1cc(COc2c(F)cccc2F)on1 (centres undefined),-15%,-3%,3%,-6%,1%,0%
CSc1ccc(CNC(=O)Cn2nc(N3CCN(c4ccccc4)CC3)ccc2=O)cc1,5%,/,-4%,12%[57.1 µM],5%[57.1 µM],5%
CC(C)(C)c1ccc(S(=O)(=O)/C=C/C#N)cc1,/,/,/,2.1µM*!,5%[57.1 µM],/
COc1ccc(NC(=O)CN2C(=O)C3(SCC(=O)N3c3ccccc3)c3ccccc32)cc1Cl (centres undefined),?,/,-13%,-1%,-6%,4%
Cc1ccccc1OCC(=O)Nc1ccc2nc(SCC(=O)N3CCCC3)sc2c1,18µM*,/,-22%,19%,-3%,6%
SMILES,Nrf2 inh,GALK inhibitor,A549 tox,TrxR1 inh,TrxR1 substrate,Nrf2 ARE act
Cc1ccc(-c2nn(-c3ccccc3)cc2C2SCC(=O)N2Cc2ccccc2)o1 (centres undefined),?,-1%,0%,56µM*,14%,3%
CC(C)(C)OC(=O)NCCCCCNC(=O)c1[nH]cnc1C(=O)NC1CCN(C(=O)OC(C)(C)C)CC1,21µM*,/,-12%,-1%,1%,5%
Cc1cc(=O)n2nc(-c3ccccc3)sc2c1C#N,16%,5%,-11%,12%[57.1 µM],11%[57.1 µM],2.2µM*
CCN(Cc1ccccc1)S(=O)(=O)c1cc(C(=O)NC2CCCCCC2)ccc1OC,?,-2%,?,2%,-1%,0%
COc1cc(/C=N/NC(=O)c2nnn(-c3nonc3N)c2C(C)C)ccc1OCc1ccc(F)cc1,16µM*,4%,?,5%,3%,0%
CSc1nc2nccc(-c3ccc(Oc4ccccc4)cc3)n2n1,18µM*,-2%,2%,-17%,11%,0%
CCCN1CCCc2cc(CN)ccc21,9.2µM*,1%,0%[1.84 µM],?,19%,2%
COc1ccc(CCN(C)C(=O)c2cc(S(=O)(=O)NCc3ccccc3)ccc2C)cc1OC,16µM*,/,-9%,7%,17%[57.1 µM],1%
CCOc1ccc(-c2nc(SCC(=O)Nc3cc(F)ccc3F)n3[nH]c(=O)cc3n2)cc1,11%,/,3%,19%[57.1 µM],11%[57.1 µM],0%
O=C(NC(=S)Nc1cccc2ncccc12)c1ccco1,13%,0%,1%,23%,0%,8%
CC(C)(C)c1ccc(/C=N/NC(=O)Cc2c[nH]c3ccccc23)cc1,26µM*,-6%,?,9%,-6%,3%
Nc1ncnc2oc(-c3ccoc3)c(-c3ccco3)c12,?,/,-1%,50µM*,25%,/
CCN(CC)CCNC(=O)c1ccc2c(=O)n3nc(Nc4ccccc4)sc3nc2c1,/,/,-16%,15%[57.1 µM],-3%[57.1 µM],4%
COc1ccc(CCNC(=O)c2ccc(N(C)S(=O)(=O)c3ccc(C)cc3)cc2)cc1,?,2%,-7%,-7%[57.1 µM],0%[57.1 µM],0%
Cc1ccc(S(=O)(=O)NCc2ccc(N3CCN(C(=O)OC(C)(C)C)CC3)cc2)cc1,26µM*,-5%,-10%,1%,-8%,0%
O=S(=O)(c1ccc2nc(-c3ccccc3)[nH]c2c1)N1CCN(c2cccc(Cl)c2)CC1,?,/,-7%,?,-23%[57.1 µM],3%
O=C(/C=C/c1ccco1)NCCc1ccccc1,?,0%,1%,?,-4%,27%
